# According to PMC7819943, “Rice protein-binding microarrays: a tool to detect cis-acting elements near promoter regions in rice”:
# Whole data set: some 68,000 sequences, median “fluorescence intensity (a.u.)” near 9,100, cut for the highest 2% near 16,000. For the sample, the highest values were picked, then their nearest neighbours and some sequences at random.
# Biological target: OsWRKY34 (Oryza sativa, UniProt Q0JBA9 1-250)
# Assay: protein-binding microarray (RPBM); PBS, 2% BSA, 51.3 ng/ul salmon testes DNA, 50 uM zinc acetate, 200 nM TF, 25 C, 1 h; high values mean tight binding
# Details: protein: recombinant; tags: N-terminal polyhistidine and DsRed monomer fusion (pET32a); label: CyDye5-dUTP incorporated in the synthesized complementary strand; 3' TTTTT single-stranded linker to array surface; dsDNA, one strand shown
# In short: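 Polyhistidine-tagged DsRed fusions of transcription factors, joined at the N-terminus, were expressed in E. coli BL21-CodonPlus and isolated on Ni–NTA. They were incubated at 200 nM for 1 h at 25 °C on a custom Agilent array, double-stranded and BSA-blocked, in PBS with 2% BSA, salmon testes DNA and 50 µM zinc acetate. The binding signal is per-feature fluorescence intensity (arbitrary units) read on an Axon 4000B scanner after washing.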
# Sequence of OsWRKY34 (Q0JBA9 entry or part of it): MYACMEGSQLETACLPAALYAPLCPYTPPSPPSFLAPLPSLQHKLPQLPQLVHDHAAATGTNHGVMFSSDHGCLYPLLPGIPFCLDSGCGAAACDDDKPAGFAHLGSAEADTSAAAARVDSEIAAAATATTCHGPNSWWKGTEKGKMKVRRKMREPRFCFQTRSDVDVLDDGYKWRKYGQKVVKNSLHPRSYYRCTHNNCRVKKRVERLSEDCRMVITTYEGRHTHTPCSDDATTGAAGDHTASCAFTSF
row,Sequence,binding signal
1,GCCCTACTCTACCCCTAGCCCTCCGCGCGGCTGCCGTCGACGGAGTCACCTAGTGCAG,8970 fluorescence intensity (a.u.)
2,GTTGCTGGTTTTGTTAGTTTGGTGACCTTGACTTGTAAGACGGAGTCACCTAGTGCAG,8670 fluorescence intensity (a.u.)
3,CGCCTCGACGGGTTTGGATCTCGGGGTGGGATTAGAGGGGCGGAGTCACCTAGTGCAG,12900 fluorescence intensity (a.u.)
4,CTCTCGCGCGAGATGTCCGTGACTCTCTTTTCGTTTACACCGGAGTCACCTAGTGCAG,8420 fluorescence intensity (a.u.)
5,CCGCCGCCGTTCCGTTTTTTCTCTCTCGCGCCGCCGCCAGCGGAGTCACCTAGTGCAG,17300 fluorescence intensity (a.u.)
6,ATCCGAGCATCTCGCCTCGCCCCGCCCCGCCCCGATCGATCGGAGTCACCTAGTGCAG,9480 fluorescence intensity (a.u.)
7,CACATCAAATTTATTTTCTCCCAAAATGAGGCGCGCAACACGGAGTCACCTAGTGCAG,8670 fluorescence intensity (a.u.)
8,GATCAGAGATGAGGGCGGGCGGGTTGACTGGGAGAGTAGACGGAGTCACCTAGTGCAG,20500 fluorescence intensity (a.u.)
9,TATTGGTTTTTGTTTCTGGTGCCACGTCTGCGGCCAAAAACGGAGTCACCTAGTGCAG,9220 fluorescence intensity (a.u.)
10,ACTTTTTAAAACATGTTTGACCGTTCATCTTATTCAAAAACGGAGTCACCTAGTGCAG,8410 fluorescence intensity (a.u.)
11,CTTTGTTGTTTTCTTCTGTTAGTGTCTGTATTATTCATTACGGAGTCACCTAGTGCAG,9880 fluorescence intensity (a.u.)
12,TGTTATTGTCCTGTATCAGTCCCGTGCTGTTTTTCTCTTTCGGAGTCACCTAGTGCAG,13000 fluorescence intensity (a.u.)
13,GTACTCCCTCTGACCCTAAATATTTGACGTCGTTGACTTTCGGAGTCACCTAGTGCAG,16300 fluorescence intensity (a.u.)
14,TTTTTCTTTTCTCGCGTACAGCTGGACGCTTCGTTTGCTTCGGAGTCACCTAGTGCAG,11100 fluorescence intensity (a.u.)
15,ATATTTATTAGTTGGCGTGTATGTAAAACTTGTGTGTTTCCGGAGTCACCTAGTGCAG,8400 fluorescence intensity (a.u.)
16,CTTGCACGCGACGGCCTGGCATTTGTGTACGGCACCGCCCCGGAGTCACCTAGTGCAG,8030 fluorescence intensity (a.u.)
17,TATGCATCACCTCGTAATCCACAACTGACTTACCCTTTCTCGGAGTCACCTAGTGCAG,12300 fluorescence intensity (a.u.)
18,GGTTGCTCAGTTGCCGACACATTTCTGCAGACCCATTTTGCGGAGTCACCTAGTGCAG,8080 fluorescence intensity (a.u.)
19,GGGTGGGATTGGGATTGGGAAATGAATGAAGGGTTAGGATCGGAGTCACCTAGTGCAG,16400 fluorescence intensity (a.u.)
20,CTCGAACCACTGACCATCCCGTCCACACTGCACCGCGCTACGGAGTCACCTAGTGCAG,8260 fluorescence intensity (a.u.)

row,Sequence,binding signal
1,GTGCTGTGATTGGCCGCGCGGGATTTCCTGGGCGGGCGGGCGGAGTCACCTAGTGCAG,15500 fluorescence intensity (a.u.)
2,TCTTGACCAACGTTTAACCATTCGTTTTATTTAAAATTTTCGGAGTCACCTAGTGCAG,9450 fluorescence intensity (a.u.)
3,TGATACTTGGCAGGCGTCGTCTCCAAATACCTGACCACTTCGGAGTCACCTAGTGCAG,8290 fluorescence intensity (a.u.)
4,CACGCACCGCCCATGCGTCCTTATCCACCCACCTCTCCACCGGAGTCACCTAGTGCAG,8240 fluorescence intensity (a.u.)
5,CCAGCTGTGTGTGTGCACGCGGTTTTCCAATCGATTCTTCCGGAGTCACCTAGTGCAG,9270 fluorescence intensity (a.u.)
6,CTCTCCCGGTCGCGCCGCCATCTCCTCTCCCAATCGCGCGCGGAGTCACCTAGTGCAG,8860 fluorescence intensity (a.u.)
7,CGCTTTTGCACAGTATTTTTATTTGCAGAGTTATGTTTGTCGGAGTCACCTAGTGCAG,8090 fluorescence intensity (a.u.)
8,GTTGGTGGTGGTGGTGGAGGAGGCGGTGGTGGGATCGATGCGGAGTCACCTAGTGCAG,23900 fluorescence intensity (a.u.)
9,GTTAGGGTTTTTTTTATTTTTCGATTTTTTTTGTGTTTTTCGGAGTCACCTAGTGCAG,12000 fluorescence intensity (a.u.)
10,CCGCTACAACACTCAACACCATACCACATGTCATCTCCGTCGGAGTCACCTAGTGCAG,8060 fluorescence intensity (a.u.)
11,ACGTGTCCTTCTCTCTTTTTTTCTTTTTCGTTTTCTTCTCCGGAGTCACCTAGTGCAG,8280 fluorescence intensity (a.u.)
12,ATCCATCTTCTTCTTCTTTCTTTCTTTTCTTCCTCTTCTTCGGAGTCACCTAGTGCAG,10400 fluorescence intensity (a.u.)
13,GGTAAAATATGTGCTAAAAAGTCAACGGTGTCAAACATTTCGGAGTCACCTAGTGCAG,14400 fluorescence intensity (a.u.)
14,GCCTATCCACAACATCGTCGCAGGCCTTCTTTTTCCCTCGCGGAGTCACCTAGTGCAG,8320 fluorescence intensity (a.u.)
15,ACTTATTTTAGTTTGACTTGATTTTTCATCAAATGTTTTTCGGAGTCACCTAGTGCAG,10400 fluorescence intensity (a.u.)
16,TTGAAACTAAACAAGGCATTTAGCTCAAACCCTCATTGACCGGAGTCACCTAGTGCAG,8470 fluorescence intensity (a.u.)
17,TTGCTCTCCTCTCTGGATTGATGTGTTCGTTTGGCCATTCCGGAGTCACCTAGTGCAG,8940 fluorescence intensity (a.u.)
18,CGTGTCGAGCTCTGTCTCCTCGTCTTCATCCGCCGCTTCACGGAGTCACCTAGTGCAG,18100 fluorescence intensity (a.u.)
19,GTTTCGTGGTGGTTGCTGGGCTTTTCGTTGGCGTGGGTGGCGGAGTCACCTAGTGCAG,11500 fluorescence intensity (a.u.)
20,GAGGTGGTGGAGGAGGAGGCCAGGGGTTCGTTGGCGGCGGCGGAGTCACCTAGTGCAG,8840 fluorescence intensity (a.u.)

row,Sequence,binding signal
1,CCTTTTTAGTCGGACTTCTTTTTCTTTTTTACCGACTTTGCGGAGTCACCTAGTGCAG,10300 fluorescence intensity (a.u.)
2,GGCTTTTATGGGGCGGGCTTTCTTTGGTCAATGGTCACTACGGAGTCACCTAGTGCAG,32200 fluorescence intensity (a.u.)
3,CTGCTGCGAGGGTGGGTGTTGCTTGTACCGGGCGGGGATGCGGAGTCACCTAGTGCAG,20300 fluorescence intensity (a.u.)
4,AATCTGTGGCGATAACCTGTATGCTCACACACTTGCCTCTCGGAGTCACCTAGTGCAG,8610 fluorescence intensity (a.u.)
5,CCTCCATTCTTCAGTTTTAATGCATCCTCTTCATCACTTCCGGAGTCACCTAGTGCAG,11800 fluorescence intensity (a.u.)
6,TGGTCGGGTGTTTTTGTGATTGATGGTTTTGGTAGACGGGCGGAGTCACCTAGTGCAG,11200 fluorescence intensity (a.u.)
7,GCAGCTGATCGATCTGGTTTCTGCTTTGCTGCAACTCACTCGGAGTCACCTAGTGCAG,8870 fluorescence intensity (a.u.)
8,GGTTTTTCCTAGTTTTGAGATTTACGTGCTATTTTGTGAACGGAGTCACCTAGTGCAG,8950 fluorescence intensity (a.u.)
9,TTCCTCTTCTCTTCTCGTCTCTTGTAGTAGTATATATTTACGGAGTCACCTAGTGCAG,8430 fluorescence intensity (a.u.)
10,TTTTCTATTTCCCACTACTTTTCGTCATTTTTCTAATATTCGGAGTCACCTAGTGCAG,18100 fluorescence intensity (a.u.)
11,AGCCACAAATCCTTATTCGTTCAATTGTTTTTCTTCCTCTCGGAGTCACCTAGTGCAG,8140 fluorescence intensity (a.u.)
12,ATACATATTTTTTTCTCTATTTCTGCCCAACATGTTTTTCCGGAGTCACCTAGTGCAG,8950 fluorescence intensity (a.u.)
13,CATGGCCTAGTTGGGGTGTTGCGTATGTAATTTATCTGTCCGGAGTCACCTAGTGCAG,8100 fluorescence intensity (a.u.)
14,TGATACCGTTGACTTTTCACATAACTTGGTCGTTCGTTTTCGGAGTCACCTAGTGCAG,34100 fluorescence intensity (a.u.)
15,CTCCTCTAACGTACCATAGAGGGACATACGTTTCTGATGTCGGAGTCACCTAGTGCAG,8720 fluorescence intensity (a.u.)
16,GTTCTTGGTTCCTGCATTTCTTTTCTTTTTTGCCTTTGTTCGGAGTCACCTAGTGCAG,11300 fluorescence intensity (a.u.)
17,TGGGGATGGGGAATTGACCTGGGTAGGGGTGGTAATTGGGCGGAGTCACCTAGTGCAG,16000 fluorescence intensity (a.u.)
18,AAGAGTACGGGTGGGGATGCTTTGGAGTTCACTCCAACTCCGGAGTCACCTAGTGCAG,10300 fluorescence intensity (a.u.)
